Several values for one entry are separate records, joined by “and”; a condition that tells them apart may be missing. Equal entries are not always repeated. Results filed as inconclusive are left out. For some of these results: Entries with a potency or affinity are not part of this list. Activity calls are given as the source filed them.
What was measured:
[1] = qHTS for compounds that reverse cellular toxicity of Amyloid beta (A-beta) peptide in yeast: LOPAC Validation Assay (AID 720559; active = well fitted curve in the direction sought with a large enough effect; an effect the other way counts as inactive or inconclusive;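 note: plate controls were DMSO for no effect and equimolar ferric chloride plus clioquinol rescue for full effect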)
Method in brief: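 Activity is expressed relative to DMSO and an equimolar ferric chloride/clioquinol mix. Compounds were pinned into medium with A-beta-expressing yeast, grown 48 hr at 30 C, then read by absorbance at 600 nm.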

[2] = qHTS for Activators of Parkin Expression: LOPAC Validation Assay (FLuc Reporter) (AID 720573; active = well fitted curve in the direction sought with a large enough effect; an effect the other way counts as inactive or inconclusive;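 note: 0% = DMSO and 100% = positive control compounds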)
Method in brief: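 A neuronal cell line harbouring FLuc and NLuc reporters behind the Parkin promoter was exposed to compounds for 24 h. Firefly luciferase signal, measured after 10 min with detection reagent, was scaled to DMSO and positive-control wells.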

[3] = qHTS assay for small molecule agonists of the antioxidant response element (ARE) signaling pathway measured by Nrf2-dependant transcriptional activity (AID 720636; active = well fitted curve in the direction sought with a large enough effect in the repeat runs; an effect the other way counts as inactive or inconclusive;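 note: HepG2 cells with an ARE-driven luciferase reporter; % of control where 0% means no effect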)
Method in brief: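 Reporter gene assay, HepG2 ARE-luc: 16 hr compound, 37 C, 5% CO2; read-out luciferase luminescence.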

[4] = qHTS assay for small molecule antagonists of the retinoid-related orphan receptor gamma (ROR-gamma) signaling pathway - cell viability counter screen (AID 720652; active = well fitted curve in the direction sought with a large enough effect in the repeat runs; an effect the other way counts as inactive or inconclusive;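 note: CHO reporter cells with doxycycline-induced ROR-gamma expression; compound exposure lasted 16 hr before ATP read; % is set by controls: 0 for no effect and ±100 for the full control effect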)
Method in brief: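 Cytotoxicity is quantified via intracellular ATP (CellTiter-Glo luminescence) in doxycycline-induced CHO ROR response element-luciferase reporter cells treated with compound for 16 hr at 37 C, 5% CO2.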

[5] = qHTS assay for small molecule agonists of the antioxidant response element (ARE) signaling pathway measured by Nrf2-dependant transcriptional activity - cell viability counter screen (AID 720653; active = well fitted curve in the direction sought with a large enough effect in the repeat runs; an effect the other way counts as inactive or inconclusive; note: % is set by controls: 0 for no effect and ±100 for the full control effect); conditions: ARE-bla HepG2 viability, CellTiter-Glo ATP luminescence, 16 h; max response: stronger effect = lower value
Method in brief: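 ARE-bla HepG2 cells treated with compounds for 16 h at 37C; this counter screen measures viability as intracellular ATP by CellTiter-Glo luminescence after 30 min at room temperature.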

[6] = molecular target: T1, Hexokinase-4 (Homo sapiens) + Glucokinase regulatory protein (Homo sapiens) (UniProt P35557+Q14397); test: qHTS assay for inhibitors of recombinant human GCK-GKRP interaction: Diaphorase-coupled assay (AID 743205; active = well fitted curve in the direction sought with a large enough effect; an effect the other way counts as inactive or inconclusive)
Method in brief: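 Inhibitors of the GCK–GKRP complex relieve GKRP suppression of GCK, detected through a G6PDH–diaphorase cascade reducing resazurin. Human GST-GCK and FLAG-GKRP are used at 10 nM with 5 mM glucose and 0.4 mM ATP.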

[7] = molecular target: T1, Hexokinase-4 (Homo sapiens) + Glucokinase regulatory protein (Homo sapiens); test: qHTS assay for inhibitors of recombinant human GCK-GKRP interaction: ADP-Glo assay (AID 743206; active = well fitted curve in the direction sought with a large enough effect; an effect the other way counts as inactive or inconclusive;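 note: plate controls were DMSO plus enzyme for no effect and no enzyme for full effect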)
Method in brief: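 GST-GCK and FLAG-GKRP (15 nM each in the dispensed mix, with 2 uM S6P) react with 0.4 mM ATP and 5 mM glucose (final) in Hepes pH 7.6 for 60 min at room temperature. ADP is measured by ADP-Glo luminescence.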

[8] = molecular target: T1, Hexokinase-4 (Homo sapiens) + Glucokinase regulatory protein (Homo sapiens); test: qHTS assay for inhibitors of recombinant human GCK-GKRP interaction: HTRF assay (AID 743207; active = well fitted curve in the direction sought with a large enough effect; an effect the other way counts as inactive or inconclusive;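 note: 0% = DMSO with GCK present and -100% = DMSO wells lacking GCK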)
Method in brief: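 Steps: dispense GCK–GKRP complex (5 nM each, GST- and FLAG-tagged) with 2 uM S6P; pin in compounds; add XL665/Eu-cryptate-labelled antibodies; incubate 60 min at room temperature; read time-resolved FRET at 665 and 615 nm.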

[9] = qHTS Assay for Identifying Gametocytocidal Compounds (AID 743244; active = well fitted curve in the direction sought with a large enough effect; an effect the other way counts as inactive or inconclusive;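 note: % is set by controls: 0 for no effect and ±100 for the full control effect; actives lower the fluorescent signal which means gametocytes are killed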); conditions: P. falciparum 3D7 stage III-V gametocytes, alamarBlue, 72 h; max response: stronger effect = lower value
Method in brief: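 In this qHTS viability screen, late-stage 3D7 gametocytes are incubated with compound for 72 h, then with alamarBlue for 24 h; reduced resorufin fluorescence marks killing.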

[10] = qHTS assay for cell viability of HEK293 cells (AID 743288; active = well fitted curve in the direction sought with a large enough effect; an effect the other way counts as inactive or inconclusive; note: % is set by controls: 0 for no effect and ±100 for the full control effect; nearly all actives have a fitted effect of over 50% in size); conditions: ATP luminescence (CellTiter-Glo), 18 h; max response: stronger effect = lower value
Method in brief: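 The Tox21 protocol used parental HEK293 cells treated for 18 h at 37 C with compounds delivered by pintool; ATP-coupled luminescence after 30 min at room temperature gave viability.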

[11] = qHTS assay for cell viability of the p53RE-bla HCT-116 cell line (AID 743292; active = well fitted curve in the direction sought with a large enough effect; an effect the other way counts as inactive or inconclusive; note: % is set by controls: 0 for no effect and ±100 for the full control effect; nearly all actives have a fitted effect of over 55% in size)
Method in brief: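 Readout: CellTiter-Glo luminescence after 30 min RT. Treatment: compounds in DMSO, 16 h, 37 C. Cells: CellSensor p53RE-bla HCT-116, 4,000/well, preincubated 5 h.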

[12] = qHTS profiling of the MIPE4 collection as inhibitors of Plasmodium falciparum (3D7) proliferation (AID 743344);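 note: scaled between DMSO vehicle wells and 0.29 µM artemisinin as full inhibition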; conditions: P. falciparum 3D7 in erythrocytes, SYBR Green DNA fluorescence, 72 h; at 28.5 µM (top of the series) unless noted
Method in brief: (§1)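 Erythrocytes infected with P. falciparum (0.3% parasitemia, 2.5% hematocrit) incubated with compounds 72 h at 37 C, 5% CO2. Lysis with saponin/Triton buffer containing SYBR Green I, overnight at room temperature in the dark; DNA fluorescence (485/535 nm) normalised to 0.29 uM artemisinin and DMSO.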

[13] = qHTS profiling of the MIPE4 collection as inhibitors of Plasmodium falciparum (DD2) proliferation (AID 743345); conditions: P. falciparum Dd2 in erythrocytes, SYBR Green DNA, 72 h; at 28.5 µM (top of the series) unless noted
Method in brief: as §1

[14] = qHTS profiling of the MIPE4 collection as inhibitors of Plasmodium falciparum (DD2) proliferation (Rep 2) (AID 743346); conditions: P. falciparum Dd2 in erythrocytes, SYBR Green DNA, 72 h; at 28.5 µM (top of the series) unless noted
Method in brief: as §1

[15] = qHTS profiling of the MIPE4 collection as inhibitors of Plasmodium falciparum (HB3) proliferation (AID 743347);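 note: plate controls were DMSO vehicle wells for no effect and artemisinin wells for full effect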; conditions: P. falciparum HB3 in erythrocytes, SYBR Green DNA, 72 h; at 28.5 µM (top of the series) unless noted
Method in brief: as §1

[16] = Ebola virus entry assay, green fluorescence channel
[17] = Ebola virus entry assay, blue channel fluorescence
[18] = qHTS profiling for inhibitors of Plasmodium falciparum (3D7) proliferation (AID 743322);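 note: infected erythrocytes exposed to compound for 72 h before lysis; 100% = DMSO vehicle wells and 0% = 0.29 µM artemisinin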; conditions: P. falciparum 3D7 proliferation; at 28.7 µM (top of the series)
Method in brief: as §1

[19] = qHTS profiling for inhibitors of Plasmodium falciparum (DD2) proliferation (AID 743323); conditions: lower = more inhibition; at 28.7 µM (top of the series)
Method in brief: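 1536-well qHTS; infected RBCs 0.3% parasitemia/2.5% Hct final; cpd 72 h 37 C 5% CO2; lysis buffer + SYBR Green I, o/n RT dark; FI 485/535; norm. to 0.29 uM artemisinin and DMSO, plate-stack corrected.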
Throughout, for efficacy: 0% is about no effect.

T1 sequence (P35557 whole entry, looked up): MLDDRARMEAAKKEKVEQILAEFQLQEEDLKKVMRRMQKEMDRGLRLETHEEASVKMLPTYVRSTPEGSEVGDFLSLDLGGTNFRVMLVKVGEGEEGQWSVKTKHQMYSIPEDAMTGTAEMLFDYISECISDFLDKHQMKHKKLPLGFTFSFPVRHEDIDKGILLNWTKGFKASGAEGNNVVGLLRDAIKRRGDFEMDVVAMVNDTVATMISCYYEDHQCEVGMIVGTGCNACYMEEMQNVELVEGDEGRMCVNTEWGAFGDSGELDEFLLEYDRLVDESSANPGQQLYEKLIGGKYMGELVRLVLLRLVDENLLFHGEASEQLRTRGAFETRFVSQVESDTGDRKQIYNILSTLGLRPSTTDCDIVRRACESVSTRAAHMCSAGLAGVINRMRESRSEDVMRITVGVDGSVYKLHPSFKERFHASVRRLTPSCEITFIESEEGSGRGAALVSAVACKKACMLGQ
T1 sequence (Q14397 whole entry, looked up): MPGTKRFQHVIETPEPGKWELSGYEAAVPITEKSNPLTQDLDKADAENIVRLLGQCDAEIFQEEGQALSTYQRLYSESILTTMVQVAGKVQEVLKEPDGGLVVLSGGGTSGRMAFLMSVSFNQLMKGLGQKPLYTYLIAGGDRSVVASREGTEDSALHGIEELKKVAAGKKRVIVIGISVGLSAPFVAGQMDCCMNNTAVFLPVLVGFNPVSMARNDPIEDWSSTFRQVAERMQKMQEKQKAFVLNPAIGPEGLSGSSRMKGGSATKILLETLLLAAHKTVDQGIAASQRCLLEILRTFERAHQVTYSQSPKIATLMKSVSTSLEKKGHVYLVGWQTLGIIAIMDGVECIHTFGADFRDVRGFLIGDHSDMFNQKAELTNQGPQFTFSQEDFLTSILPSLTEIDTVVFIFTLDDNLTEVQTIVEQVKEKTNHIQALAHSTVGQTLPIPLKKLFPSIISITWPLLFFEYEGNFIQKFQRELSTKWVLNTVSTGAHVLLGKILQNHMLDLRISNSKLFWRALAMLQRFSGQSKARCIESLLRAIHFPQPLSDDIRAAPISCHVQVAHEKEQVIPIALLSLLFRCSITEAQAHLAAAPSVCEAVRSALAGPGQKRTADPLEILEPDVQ

Row | SMILES | outcome [1] | outcome [2] | Potency [3] | Potency [4] | max response [5] | outcome [6] | outcome [7] | outcome [8] | max response [9] | max response [10] | Potency [11] | parasite growth, % of DMSO control [12] | parasite growth remaining, % of DMSO control (lower = more inhibition) [13] | parasite growth, % of control (lower = inhibition) [14] | growth, % of control [15] | efficacy [16] | AC50 [17] | remaining parasite growth % (stronger effect = lower value) [18] | activity, percent of control [19] | outcome [17]
1 | CNCC(O)c1ccc(O)cc1 (stereo not given) | inactive | inactive | inactive | inactive | 12.1% (inactive) | inactive | inactive | inactive | 28.1% (inactive) | -7.41% (inactive) | inactive | 81.9% | 99.8% | 71% | 53.7% | -23.3% (inactive) | – | – | – | –
2 | COc1cc2c(c(OC)c1OC)-c1ccc(OC)c(=O)cc1[C@@H](NC(C)=O)CC2 | – | – | – | – | – | – | – | – | – | – | – | 34.7% | 78.8% | 42.5% | 35.4% | -81.3% (inactive) | 316 nM (active) | – | – | –
3 | C=C(C)[C@H]1Cc2c(ccc3c2O[C@@H]2COc4cc(OC)c(OC)cc4[C@@H]2C3=O)O1 | inactive | inactive | inactive | – | – | inactive | inactive | inactive | 2.33% (inactive) and 3.94% (inactive) | – | inactive | 86.6% | 94.4% | 35.5% | 90.3% | 120% (inactive) | – | 82.1% | 97.6% | –
4 | C=C1CC[C@@]2(O)[C@H]3Cc4ccc(O)c5c4[C@@]2(CCN3CC2CC2)[C@H]1O5 | – | – | – | – | – | – | – | – | 7.59% (inactive) | – | – | – | – | – | – | 46.6% (inactive) | – | – | – | inactive

From PubChem BioAssay (NCATS)
